Screening data from PubChem.
Mtb betalactam: beta-lactam sensitization of Mtb H37Rv. inhibition, % at 25 µM. M. tuberculosis H37Rv growth with meropenem, percent inhibition. 0.27% of 330,000 active;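 also: growth measured after seven days incubation then overnight dye step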
Mtb BioA inh: blocks M. tuberculosis BioA enzyme activity; 0.096% of 360,000 active; AID 602481; purified M. tuberculosis BioA enzyme, plate reader; inhibition, % at 9.99 µM; in the data active = inhibition above about 40%
Y pestis TopoI: inhibitors of Yersinia pestis topoisomerase I; activity, % at 10 µM; 0.064% of 360,000 active; Y. pestis Topo-I cleavage product accumulation, plate reader; in the data active = activity above about 50%, passing the limit was not always enough
CCHFV vOTU inh: blocks the CCHF virus ovarian tumor domain protease. inhibition, % at 11.5 µM. 0.55% of 370,000 active. CCHFV vOTU protease, Pep-AMC fluorescence. AID 651958; in the data active = inhibition above about 30%
RecA intein inh: blocks M. tuberculosis RecA intein splicing; cell-free RecA intein splicing, fluorescence; inhibition, % (no concentration beside the values); 0.75% of 290,000 active; AID 2221; in the data active = inhibition above about 30%
BJeLR lethal: kills HRASV12-expressing BJeLR cells | 0.17% of 300,000 active | BJeLR (HRASV12) viability, CellTiter-Glo ATP luminescence, 48 h | inhibition, % (test concentration not listed) | AID 1554; in the data active = inhibition above about 50%
GFP chromophore: counter-screen GFP chromophore formation inhibition. shares compounds with RecA intein inh. cell-free GFP chromophore formation, fluorescence. EC50, µM. 83% of 2,100 active
A number is an active result; n = inactive; u = inconclusive; x = not tested or not shown. Compounds with a hit are over-represented: about 1.1% of the library has one in this group of screens. Unless noted, no rule for the calls is given here.

SMILES | Mtb betalactam | Mtb BioA inh | Y pestis TopoI | CCHFV vOTU inh | RecA intein inh | BJeLR lethal | GFP chromophore
Cc1c(OCC(=O)Nc2cccnc2)ccc2c3c(c(=O)oc12)CCC3 | n | n | n | n | 94 | n | 10
CC(C)(C)NC(=O)C(c1ccc(Cl)cc1)N(Cc1ccco1)C(=O)CCl (stereo unspecified) | n | n | n | n | 69 | n | 22
Cc1cc(C(=O)CN2C(=O)c3ccccc3C2=O)c(C)n1C1CC1 | n | n | n | n | 98 | n | n
O=S(=O)(NCc1ccccc1)c1ccc(Cl)cc1 | n | x | n | n | n | n | x
COc1ccc(S(=O)(=O)N(C)C[C@@H]2OCCCC[C@@H](C)Oc3ccc(NC(=O)Nc4ccc(C(F)(F)F)cc4)cc3C(=O)N([C@@H](C)CO)C[C@@H]2C)cc1 | x | n | x | x | x | x | x
C[C@@H]1CN([C@H](C)CO)C(=O)c2cccc(NC(=O)c3nc4ccccc4s3)c2O[C@H]1CN(C)Cc1ccc(C(=O)Nc2ccccc2N)cc1 | x | n | x | x | x | x | x
O=C(/C=C/c1ccccc1)Nc1cccc(C(=O)O)c1 | n | x | n | n | n | n | x
O=C(O)CC1OCC=C2CN3CCC45C6=CC(=O)C(=O)C([N+](=O)[O-])=C6NC4C1C2CC35 (stereo unspecified) | u | n | n | x | 85 | n | 7.1
Nc1nc(Cl)nc(N(c2ccccc2)c2ccccc2)n1 | n | x | n | n | n | n | x
Cc1ccc(/C=C2\SC(N3CCN(C(c4ccccc4)c4ccccc4)CC3)=NC2=O)o1 | n | x | n | n | 33.3 | n | n
COc1ccc(NC(=O)Cc2ccc(Cl)c(Cl)c2)cn1 | n | x | n | n | n | n | x
CO[C@H]1CN(C)C(=O)c2cc(NC(=O)C3CC3)ccc2OC[C@@H](C)N(C(=O)C2CCCCC2)C[C@H]1C | x | n | x | x | x | x | x
N#C[C@H]1[C@H](c2ccc(C3=CCCCC3)cc2)[C@@H](CO)N1C(=O)c1cccc(F)c1 | x | n | x | x | x | x | x
COc1cccc(NC(=O)N(C)C[C@@H]2Oc3ncc(C#Cc4ccc(F)cc4)cc3C(=O)N([C@@H](C)CO)C[C@H]2C)c1 | x | n | x | x | x | x | x
O=[N+]([O-])c1cncc([N+](=O)[O-])c1Nc1cccc(O)c1 | n | n | n | n | 46.1 | n | 15.6
N#C/C(=C\c1cc(Cl)c(OCc2ccc(Cl)cc2)c(Cl)c1)C(N)=O | n | x | x | x | 44 | n | n
Nc1ccc2ccccc2c1 | x | n | n | n | x | x | x
Cc1ccc(S(=O)(=O)Nc2ccc3c(c2)C(=O)N([C@@H](C)CO)C[C@@H](C)[C@H](CN(C)S(=O)(=O)c2cn(C)cn2)OCCCC[C@@H](C)O3)cc1 | x | n | x | x | x | x | x
CN(C)CC#Cc1ccc([C@H]2[C@H]3CN(C(=O)c4ccc5c(c4)OCO5)CCCCN3[C@H]2CO)cc1 | x | n | x | x | x | x | x
CN1N=C(C(C)(C)C)CC1=O | n | x | x | n | 35.6 | n | 18.6
CCC(=O)N(C)C[C@H]1Oc2ncc(C#CCC(C)C)cc2C(=O)N([C@@H](C)CO)C[C@@H]1C | x | n | x | x | x | x | x
Cc1ccc(S(=O)(=O)Cc2cc(F)c([N+](=O)[O-])cc2[N+](=O)[O-])cc1 | n | n | n | x | 34.6 | n | 22.8
Cc1ccc(C[n+]2c(-c3ccc(C)cc3)cc(-c3ccc(C)cc3)cc2-c2ccc(C)cc2)cc1 | n | n | n | x | 55.6 | 60.4 | 14.2
CCOc1cc(NC(=O)c2ccccn2)c(OCC)cc1NC(=O)c1ccccc1 | n | x | n | n | n | n | x
O=[N+]([O-])c1cc(S(=O)(=O)C(F)(F)F)ccc1Sc1nc2ccccc2s1 | n | n | n | n | 84.6 | n | 0.253
SMILES | Mtb betalactam | Mtb BioA inh | Y pestis TopoI | CCHFV vOTU inh | RecA intein inh | BJeLR lethal | GFP chromophore
CCOC(=O)[C@]12CCCC=C1N(Cc1ccc(Cl)cc1Cl)C(=O)[C@H](CC(=O)NCCCCc1ccccc1)C2 | x | x | x | n | x | x | x
Cc1ccccc1CS(=O)(=O)c1ncc(Cl)c(C(=O)Nc2ccc(F)cc2)n1 | n | n | n | n | 34 | n | 8.6
COc1ccc(C(=O)Nc2ccc(F)cc2F)cc1OC | n | x | n | n | n | n | x
COC(=O)C1CN(C#N)N(c2ccc(Cl)cc2)C12c1ccccc1-c1ccccc12 (stereo unspecified) | n | n | n | x | 43.9 | 83.9 | 9.77
CCCNC(=O)c1c(N)n(Cc2ccc3c(c2)OCO3)c2nc3ccccc3nc12 | n | n | n | x | n | x | x
CCc1c(C(=O)N/N=C/c2cn[nH]c2-c2ccc(F)cc2)csc1C | n | x | n | n | n | n | x
Cc1cc(C)nc(SCC(=O)N(C)CC(=O)Nc2ccccc2Br)n1 | n | n | n | n | n | n | x
COc1ccc(S(=O)(=O)N(C)C[C@H]2Oc3cc(C#CC4CCCCC4)ccc3S(=O)(=O)N([C@H](C)CO)C[C@@H]2C)cc1 | x | n | x | x | x | x | x
O=C(C[C@H]1CC[C@H]2[C@@H](COC[C@@H](O)CN2C(=O)Nc2cc(Cl)cc(Cl)c2)O1)N1CCCCC1 | x | n | x | x | x | x | x
CC(=O)Oc1c(Br)cc(N(C(C)=O)S(=O)(=O)c2ccccc2)c2ccccc12 | n | n | n | n | 36.6 | n | 5.3
CC(=O)NC(=S)c1c(N)n(Cc2ccccc2)c(=O)n(C)c1=O | n | x | x | x | 33 | n | n
Cc1ccc(S(=O)(=O)N2CCOCC2)cc1C(=O)NCCN1C(=O)S/C(=C\c2ccccc2Cl)C1=O | n | x | n | n | n | n | x
COc1cc2c(cc1O)CC1c3c(cc(O)c(OC)c3-2)CCN1C (stereo unspecified) | n | n | n | n | n | n | x
Nc1nn2c(-c3ccccc3)cc(=O)[nH]c2c1N=Nc1ccc(Br)cc1 | x | x | n | n | x | x | x
O=C(Nc1ccc2nc3n(c(=O)c2c1)CCCCC3)c1c(F)ccc([N+](=O)[O-])c1F | n | n | n | n | 59.6 | 75.4 | 24.6
COc1cccc(C(=O)O/N=C(\N)c2ccc([N+](=O)[O-])cc2)c1OC | n | n | n | n | 51.6 | n | n
COC(=O)c1cc([N+](=O)[O-])c(-n2ccnc2)c([N+](=O)[O-])c1 | n | x | n | n | 71 | n | 11
O=C(NC1CCCCC1)C(c1cccnc1)N(C(=O)CCl)c1ccc(F)cc1 (stereo unspecified) | n | n | n | n | 73.2 | n | 11.5
CCN(CCN(C)C)C(=O)c1ccc2c(c1NCCO)C(=O)c1ccccc1C2=O | n | x | n | n | 48 | n | u
CCOc1ccc(N2C(=O)/C(=C\c3ccc(OC)c(O)c3)S(=O)(=O)C2c2cccc([N+](=O)[O-])c2)cc1 (stereo unspecified) | n | x | n | n | 82 | x | 14
NC(=O)[C@H](Cc1cc2ccccc2s1)NC(=O)[C@@H]1CC2(CC(c3cccc(NC(=O)[C@@H]4CCC(=O)N4)c3)=NO2)CN1C(=O)/C=C/Sc1ccccc1 (stereo partly specified) | n | n | n | n | n | n | x
Cc1noc2ncnc(Sc3ccc(Br)cc3)c12 | n | n | n | n | 36.5 | n | 31.5
COC(=O)CN1C(c2ccc(Cl)cc2)=Nc2ccc(Cl)cc2C1c1ccccc1 (stereo unspecified) | n | x | n | n | 32 | n | n
COc1ccc(NC(=O)c2nc(S(=O)(=O)Cc3cccc(C)c3)ncc2Cl)c(OC)c1 | n | n | n | n | n | n | x
